Structures are written as SMILES. In all, about 310,000 compounds went through this assay and about 2,600 (0.84%) were called active.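 Rule for the calls: active = B-score over 3 SD under the library average, and starting fluorescence ratio not unusually high; inactive = the rest.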 The full list was thinned out, with actives kept by preference.

B-score data for 102 compounds are collected here from PubChem BioAssay AID488975 (Johns Hopkins Ion Channel Center, 2010).

The target of the assay is High affinity choline transporter 1 (Homo sapiens) (UniProt Q9GZV3). The experiment in a line: inhibits the human high affinity choline transporter (AID 488975).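 For B-score: choline stimulus applied at its EC90 after an EC20 pre-addition; B-score computed on integrated fluorescence ratio after choline addition.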 To be noted: CHT-expressing cells, membrane potential dye, choline response, at 10 µM; active compounds read low.
High affinity choline transporter 1 (Homo sapiens), sequence (Q9GZV3 whole entry, looked up): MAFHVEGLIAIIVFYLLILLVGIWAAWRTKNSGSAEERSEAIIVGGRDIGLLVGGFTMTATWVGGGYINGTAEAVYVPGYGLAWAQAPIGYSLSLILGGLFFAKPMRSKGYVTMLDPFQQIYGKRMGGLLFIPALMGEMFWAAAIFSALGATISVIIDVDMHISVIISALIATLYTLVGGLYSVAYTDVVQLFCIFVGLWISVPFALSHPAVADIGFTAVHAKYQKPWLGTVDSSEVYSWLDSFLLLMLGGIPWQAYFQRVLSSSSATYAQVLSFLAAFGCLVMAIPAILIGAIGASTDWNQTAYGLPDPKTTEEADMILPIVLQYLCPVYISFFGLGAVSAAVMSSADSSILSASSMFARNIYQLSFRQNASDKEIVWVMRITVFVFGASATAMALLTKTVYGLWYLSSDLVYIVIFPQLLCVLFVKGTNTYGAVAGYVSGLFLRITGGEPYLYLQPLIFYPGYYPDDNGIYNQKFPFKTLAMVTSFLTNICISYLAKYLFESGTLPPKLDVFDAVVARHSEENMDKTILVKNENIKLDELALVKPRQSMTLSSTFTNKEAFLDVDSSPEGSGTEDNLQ
As for `Cc1ccc(C)c(OCCC(=O)OCC(=O)NC(=O)NCc2ccccc2)c1`, the B-score result was “inactive”.

`Cc1ccccc1Nc1c([N+](=O)[O-])ccc2nonc12`: the B-score result was “inactive”.

`CCN(Cc1ccccc1)S(=O)(=O)c1cc(C(=O)O)ccc1OC`: the B-score was -5.82 (active).

On to `CCn1c(SCCC(C)C)nnc1-c1c[nH]c2ccccc12`, for which the B-score was -5.53 (active).

Turning to `CCCCCCCNC(=O)C1(CC2CC(c3cccc(Br)c3)=NO2)CCN(C(=O)c2cc(OCC)c(OCC)c(OCC)c2)CC1` (configuration not stated), the B-score result is “inactive”.

As for `CC1C(=O)N2CCCc3cc(S(=O)(=O)NCc4ccc(F)cc4)cc1c32` (configuration not stated), the B-score entry is “inactive”.

As to `O=C(NCc1ccco1)C(=O)c1cn(CC(=O)N2CCCCCC2)c2ccccc12`, the B-score result is “inactive”.

On to `CCN1C(=O)[C@H]2[C@@H](c3ccc(-c4ccc(F)cc4)cc3)N[C@@](Cc3ccccc3)(C(=O)OC)[C@H]2C1=O`, for which the B-score entry is “inactive”.

Take `Oc1ccccc1N1CCN(c2ncnc3sc(-c4ccccc4)cc23)CC1`: the B-score entry is “inactive”.

Regarding `COC(=O)CN1C(C)=Nc2ccc(Br)cc2C1c1ccccc1` (configuration not stated), the B-score was -5.31 (active).

Consider `O=S(=O)(NCCCc1ccccc1)c1ccc(Br)cc1`, for which the B-score result was “inactive”.

Consider `Cc1cc(/C=C2/NC(=O)NC2=O)c(C)n1-c1cccnc1`, for which the B-score entry is “inactive”.

`Cc1cc(=O)[nH]c(SCc2cc(Cl)ccc2OC(F)F)n1`: the B-score result was “inactive”.

Take `O=C1[C@H]2[C@@H](c3ccc(Cl)cc3)N3C(=O)N(c4cccc(F)c4)C(=O)[C@@]3(Cc3ccccc3)[C@H]2C(=O)N1C1CCCCC1`: the B-score result is “inactive”.

With `CC(Oc1ccc(Br)cc1)C(=O)NCC(c1ccco1)N1CCCCC1` (configuration not stated), the B-score entry was “inactive”.

With `CCN(CC(=O)Nc1cc(Cl)ccc1C)C(=O)CSCc1ccc(C)cc1`, the B-score result is “inactive”.

For the compound `CCOCCCN(C)C1CCN(C(=O)c2oc3ccccc3c2NC(=O)Cc2cccc([N+](=O)[O-])c2)CC1`, the B-score result was “inactive”.

`CC(=O)N1CCN(S(=O)(=O)c2cccc(C(=O)NC3CCC(C)CC3)c2)CC1` (configuration not stated): the B-score is -4.99 (active).

Take `CC(C)n1c(=O)[nH]c2cc(C(=O)Nc3ccccc3)ccc21`: the B-score result was “inactive”.

Turning to `CN(CCO)c1ccc(/C=N/Nc2nncc3ccccc23)cc1`, the B-score result was “inactive”.

`Cc1cccc(N(Cc2ccccc2)C(=O)c2cc(S(=O)(=O)N3CCOCC3)ccc2F)c1`: the B-score result was “inactive”.

Regarding `Cc1ccc(-c2cc(=O)[nH]c(NCc3ccccc3)n2)cc1`, the B-score entry was “inactive”.

As to `COc1ccc(S(=O)(=O)N(CC(=O)N/N=C/c2ccc(C(=O)O)cc2)Cc2ccccc2)cc1OC`, the B-score result is “inactive”.

On to `CN1CCN(S(=O)(=O)c2cccc(C(=O)O)c2)CC1`, for which the B-score result was “inactive”.

Take `CCCCn1c(N)c(N(CC(C)C)C(=O)c2ccc(Br)o2)c(=O)[nH]c1=O`: the B-score entry was “inactive”.

As for `CCn1c(SCC(=O)Nc2ccc(OC)c(OC)c2)nnc1-c1c[nH]c2ccccc12`, the B-score entry was “inactive”.

As for `COc1ccccc1/C=N/Nc1nc(C)c(C(C)=O)s1`, the B-score result is “inactive”.

With `Cn1c(=N)n(CC(O)c2ccccc2)c2ccccc21` (configuration not stated), the B-score entry was “inactive”.

As to `CN(C)c1ccc(CNC(=O)CN2C(=O)COc3ccc(S(=O)(=O)N4CCCC4)cc32)cc1`, the B-score entry was “inactive”.

For the compound `O=C(Nc1ccncc1)c1ccccc1[N+](=O)[O-]`, the B-score entry is “inactive”.

For the compound `O=C(NCC(c1cccs1)N1CCOCC1)c1cc(Cl)ccc1[N+](=O)[O-]` (configuration not stated), the B-score result is “inactive”.

On to `CCOc1ccc(NS(=O)(=O)c2ccc(C(=O)NC3CCN(Cc4ccccc4)CC3)cc2)cc1`, for which the B-score entry is “inactive”.

As to `CC1(C)CC(=O)c2ccc(O)cc2O1`, the B-score result was “inactive”.

With `COc1ccc(S(=O)(=O)N2CCN(C(=O)NC3CCCCC3)CC2)cc1`, the B-score was -6.98 (active).

As to `COc1ccc(N2C(=O)C(Cc3ccccc3)NC2=S)cc1` (configuration not stated), the B-score result is “inactive”.

As for `O=C(NCCc1ccco1)C(=O)NCCC1CCCCN1S(=O)(=O)c1ccccc1` (configuration not stated), the B-score result was “inactive”.

With `COc1cccc(CC2(CO)CCCN(Cc3ccc(OC(F)F)cc3)C2)c1` (configuration not stated), the B-score result is “inactive”.

For `COc1cccc(NC(=O)CSc2nccn(-c3ccc4c(c3)OCCO4)c2=O)c1`, the B-score result was “inactive”.

In the case of `O=C(NC1C2CC3CC(C2)CC1C3)c1ccc(N2CCNCC2)c([N+](=O)[O-])c1` (configuration not stated), the B-score is -5.53 (active).

For the compound `O=C(NC1CCCCC1)c1ccc2c(=O)n(CC3CCCO3)c(=O)[nH]c2c1` (configuration not stated), the B-score entry was “inactive”.

For the compound `COC(=O)[C@@]12CCCN1[C@H](c1ccc(-c3ccc(F)cc3)c(OC)c1)[C@H]1C(=O)N(C)C(=O)[C@H]12`, the B-score entry is “inactive”.

In the case of `CCc1ccc(NC(=O)CN2C(=O)COc3ccc(S(=O)(=O)N4CCCC4)cc32)cc1`, the B-score entry was “inactive”.

Take `C=CCn1c(SCc2ccc(C(=O)NCCO)cc2)nc2ccccc2c1=O`: the B-score is -5.96 (active).

As to `CCOc1ccc(NS(=O)(=O)c2ccc(C(=O)NCC(c3ccccc3OC)N3CCCC3)cc2)cc1` (configuration not stated), the B-score result is “inactive”.

Consider `Cc1ccc(S(=O)(=O)/N=C(/NC(=S)Nc2c(C)n(C)n(-c3ccccc3)c2=O)c2ccccc2)cc1`, for which the B-score was -6.35 (active).

Regarding `Cc1nn(C)c(C)c1NS(=O)(=O)c1ccc(OC(F)(F)F)cc1`, the B-score entry is “inactive”.

Take `CCCCCn1c(=O)c(C(=O)OCC)c(Cl)c2ccccc21`: the B-score was -5.74 (active).

As to `O=C(Nc1ccc2ccccc2c1)/C(=C/c1cccc(Br)c1)NC(=O)c1ccco1`, the B-score result is “inactive”.

Regarding `CC1(C)S[C@@H]2[C@H](NC(=O)COc3ccccc3)C(=O)N2C1C(=O)OCc1ccccc1` (some centres not stated), the B-score result was “inactive”.

Consider `Cc1cc(NC(=O)Cn2nc(C(F)(F)F)c3c2CCCC3)no1`, for which the B-score result is “inactive”.

On to `O=C(NCc1ccc(Cl)cc1)C(=O)NCC1CCCN1S(=O)(=O)c1cccs1` (configuration not stated), for which the B-score result was “inactive”.

Turning to `O=C(Cn1ncc2c3ccccc3n(Cc3ccccc3)c2c1=O)NCc1ccccn1`, the B-score entry is “inactive”.

As to `Cc1ccc(S(=O)(=O)NC(C)C(=O)NCc2ccc(Cl)cc2)cc1` (configuration not stated), the B-score result is “inactive”.

Take `O=S(=O)(Cc1cc(Cl)nc(-c2cccnc2)n1)c1ccccc1`: the B-score was -6.86 (active).

For `O=C(C1CCN(S(=O)(=O)c2ccc(Br)s2)CC1)N1CCN(C2CCCCC2)CC1`, the B-score result is “inactive”.

As for `CCN(CC)c1ccc(/C=N/NC(=O)c2cnccn2)c(O)c1`, the B-score is -5.95 (active).

`COc1ccc(S(=O)(=O)N2CCCCC2)cc1NC(=O)C1CC(=O)N(c2ccc3c(c2)OCCO3)C1` (configuration not stated): the B-score entry is “inactive”.

`COc1ccccc1C(=O)Nc1ccccc1C(=O)Nc1ccccc1`: the B-score entry was “inactive”.

For `Cc1ccc(N2CC(C(=O)N3CCC4(CC3)CC(=O)c3ccccc3O4)CC2=O)cc1C` (configuration not stated), the B-score entry is “inactive”.

For `CCCCN(C(=O)CCNC(=O)NC12CC3CC(CC(C3)C1)C2)c1c(N)n(CCCC)c(=O)[nH]c1=O`, the B-score result was “inactive”.

In the case of `O=C(CCCn1c(SCC(=O)c2ccccc2)nc2ccccc2c1=O)NCC1CCCO1` (configuration not stated), the B-score entry was “inactive”.

In the case of `COc1ccc(C(=O)NC(C)c2nccs2)cc1OC1CCN(C(C)C)CC1` (configuration not stated), the B-score is -5.22 (active).

With `Cc1oc2cc([N+](=O)[O-])c(O)c([N+](=O)[O-])c2c1C(=O)c1ccc(Br)cc1`, the B-score was -6.57 (active).

As to `COc1ccc(C(=O)C2CCCN(C(=O)c3ccc(OC)o3)C2)c(C)c1` (configuration not stated), the B-score result was “inactive”.

`CC1CCC(CN2CCN=C2N(C)C)CC1` (configuration not stated): the B-score result was “inactive”.

In the case of `CCCn1c2ccccc2c2cnn(CC(=O)NCCCN3CCCCC3CC)c(=O)c21` (configuration not stated), the B-score is -7.41 (active).

Consider `CCC(=O)Nc1nnc(S(=O)(=O)N(CC(C)C)c2ccccc2)s1`, for which the B-score is -5.75 (active).

For the compound `CC(C)C[C@H](CO)Nc1nc(N(C)c2cccc(Cl)c2)c2ncn(C(C)C)c2n1`, the B-score result was “inactive”.

In the case of `Cc1ccc2c(C)c(C(=O)N3CCN(c4ccncc4)CC3)oc2c1C`, the B-score result was “inactive”.

In the case of `Cc1cccc(-n2ncc(Cl)c(Cl)c2=O)c1`, the B-score was -6.46 (active).

On to `CCN(CC)C(=O)CC(c1ccc2c(c1)OCO2)c1c(OC)cc(OC)c2c(-c3ccccc3)cc(=O)oc12` (configuration not stated), for which the B-score entry was “inactive”.

With `CCOC(=O)c1cc(NC(=O)c2cccnc2)ccn1`, the B-score entry is “inactive”.

On to `CC(C)c1ccc(NC(=O)C2CCCN(S(=O)(=O)c3cccnc3)C2)cc1` (configuration not stated), for which the B-score result was “inactive”.

Take `CC(=O)Nc1ccc(NC(=O)CSC2=NS(=O)(=O)c3ccccc3N2)cc1`: the B-score result was “inactive”.

With `CCCCCN(C(=O)CCC(=O)OCC(=O)NC1CCC(C)CC1)c1c(N)n(CCCC)c(=O)[nH]c1=O` (configuration not stated), the B-score result is “inactive”.

Turning to `O=C(NCc1ccco1)/C(=C/c1ccco1)NC(=O)c1ccccc1`, the B-score entry is “inactive”.

For `CCC1CCCCN1CCCNC(=O)C1CCC(Cn2c(=O)[nH]c3ccccc3c2=O)CC1` (configuration not stated), the B-score entry was “inactive”.

As to `O=C(NCCCc1ccccc1)C(=O)c1c[nH]c2ccccc12`, the B-score entry was “inactive”.

For the compound `Cc1cccc(C)c1NC(=O)c1ccc(CN2CCc3ccccc3C2)cc1`, the B-score was -5.84 (active).

For `CCc1ccc2c(c1)C1(NN=C(c3ccccc3)S1)C(=O)N2` (configuration not stated), the B-score is -6.53 (active).

In the case of `CN(C)c1ccc(Nc2c3c4c(cccc4n(C)c2=O)C(=O)c2ccccc2-3)cc1`, the B-score was -9.73 (active).

Consider `Cc1cc(NC(=O)C(C)SCC(=O)Nc2ccccc2N2CCCCC2)no1` (configuration not stated), for which the B-score entry was “inactive”.

For the compound `COCc1c(C(=O)N/N=C\c2cccnc2)nnn1-c1nonc1N`, the B-score entry is “inactive”.

Regarding `Cc1cccc(NC(=O)c2cccc(S(=O)(=O)N3CCCC3)c2)n1`, the B-score result was “inactive”.

Turning to `COc1ccc2oc(C(=O)OCC(=O)N(CC(C)C)c3c(N)n(Cc4ccccc4)c(=O)[nH]c3=O)c(C)c2c1`, the B-score result was “inactive”.

For the compound `COc1ccc(C(=O)NNC(=S)NC(=O)c2ccccc2[N+](=O)[O-])cc1`, the B-score entry is “inactive”.

For the compound `COc1ccc(C(=O)NCC(c2ccco2)N2CCc3ccccc32)cc1OC` (configuration not stated), the B-score entry was “inactive”.

For the compound `CN(c1ccccc1)S(=O)(=O)c1ccc(Cl)c(C(=O)OCC(=O)NCc2ccco2)c1`, the B-score entry was “inactive”.

Take `C[N+](C)(CCCCCC[N+](C)(C)CCCN1C(=O)c2cccc3cccc(c23)C1=O)CCCN1C(=O)c2cccc3cccc(c23)C1=O`: the B-score result was “inactive”.

For `CCN(C(=O)CSc1nnnn1-c1ccccc1OC)C1CCS(=O)(=O)C1` (configuration not stated), the B-score entry was “inactive”.

With `COc1ccc(NC(=O)CSc2nc(N)c(-c3ccccc3)c(=O)[nH]2)cc1`, the B-score entry is “inactive”.

For `O=C(/C=C\c1cn(-c2ccccc2)nc1-c1cccs1)N1CCOCC1`, the B-score entry is “inactive”.

With `COc1ccc(N(C)S(=O)(=O)c2ccc3c(c2)CC(C)N3C(=O)C2CC2)c(OC)c1` (configuration not stated), the B-score result is “inactive”.

With `CN(Cc1ccccc1F)C(=O)C(Cc1ccccc1)NC(=O)c1ccccc1` (configuration not stated), the B-score result is “inactive”.

With `O=C(CCNC(=O)c1ccc(Br)cc1)Nc1cccc(S(=O)(=O)N2CCCCC2)c1`, the B-score entry was “inactive”.

Regarding `CNC(=O)/C(=C\C=C\c1ccccc1)NC(=O)c1ccc([N+](=O)[O-])cc1`, the B-score entry was “inactive”.

Turning to `O=C(Cc1ccc(Br)cc1)NCCc1ccccc1`, the B-score entry is “inactive”.

With `Cc1c(Cl)c([N+](=O)[O-])nn1CC(=O)NCC1CCCO1` (configuration not stated), the B-score entry was “inactive”.

Consider `Cn1nnc(NC(=O)CSc2ncn[nH]2)n1`, for which the B-score result was “inactive”.

Take `O=C1/C(=C/c2ccc(F)cc2)SC(=S)N1CCCC(=O)N1CCCCC1CCO` (configuration not stated): the B-score result is “inactive”.

In the case of `CCN(CC)c1ccc(/C=N/NC(=O)CNC(=O)c2cccnc2)cc1`, the B-score result is “inactive”.

`CCNC(=O)CC1C(=O)N(c2ccc(F)cc2)C(=O)N1CCc1sccc1C` (configuration not stated): the B-score was -5.75 (active).
